The values below come from PubChem BioAssay AID602448 (National Center for Advancing Translational Sciences (NCATS), 2012).

Each structure is given as a SMILES string. Calls of active or inactive are those of the source.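 Rule for the calls: active = max inhibition of at least 60%; inconclusive = max inhibition above 30% but below 60%; inactive = max inhibition of 30% or less.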

Sequence of Follicle-stimulating hormone receptor (Homo sapiens) (P23945 whole entry, looked up): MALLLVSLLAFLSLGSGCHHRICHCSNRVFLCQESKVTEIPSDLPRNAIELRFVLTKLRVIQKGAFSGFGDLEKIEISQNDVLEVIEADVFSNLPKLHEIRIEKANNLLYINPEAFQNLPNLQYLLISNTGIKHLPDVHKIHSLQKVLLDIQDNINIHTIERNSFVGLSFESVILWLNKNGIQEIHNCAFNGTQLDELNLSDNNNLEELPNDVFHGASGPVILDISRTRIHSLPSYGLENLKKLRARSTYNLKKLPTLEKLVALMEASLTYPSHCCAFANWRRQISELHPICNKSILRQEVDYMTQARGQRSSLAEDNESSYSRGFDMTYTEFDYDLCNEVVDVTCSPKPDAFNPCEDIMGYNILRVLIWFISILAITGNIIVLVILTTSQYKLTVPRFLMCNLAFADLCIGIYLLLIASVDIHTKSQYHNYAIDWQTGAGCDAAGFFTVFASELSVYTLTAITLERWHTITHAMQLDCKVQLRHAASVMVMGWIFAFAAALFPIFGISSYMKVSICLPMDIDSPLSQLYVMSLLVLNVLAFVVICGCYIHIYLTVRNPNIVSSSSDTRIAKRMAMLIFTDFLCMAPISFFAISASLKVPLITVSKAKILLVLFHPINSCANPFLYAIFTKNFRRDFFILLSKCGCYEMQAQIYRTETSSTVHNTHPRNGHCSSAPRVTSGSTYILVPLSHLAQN

This test addresses Follicle-stimulating hormone receptor (Homo sapiens) (UniProt P23945). Kind of test: qHTS for antagonists of the Thyroid Stimulation Hormone Receptor: Hit Validation with Follickle Stimulating Hormone Receptor (FSHR). The note with it: FSHR-expressing cells, cAMP HTRF, antagonist counterscreen; stronger effect = higher value. The source says:
The thyroid-stimulating hormone receptor (TSHR) is a member of the 7 trans-membrane-spanning receptor (7TMR) family of cell surface receptors. TSHR-mediated hyperthyroidism is important in thyroid pathology. The development of small molecule antagonists of TSHR may lead to therapeutic approaches for TSHR-mediated hyperthyroidism caused by constitutively activating mutations or stimulating auto-antibodies associated with Graves' disease. Graves' disease is the leading cause of hyperthyroidism and is caused by autoantibodies that stimulate TSHR (TsAbs) causing thyroid growth and unregulated overproduction of thyroid hormones and existing treatments have liabilities (agranulocytosis). In addition, TSHRs are known to be expressed in multiple extrathyroidal tissues including bone, brain, kidney, testis, fat and cells of the immune system but the role of the TSHR in these tissues is not clear. Therefore, TSHR antagonists/inverse agonists could be used as probes of extrathyroidal TSHR function. Finally, TSHR inverse agonists, which are a subclass of antagonists that inhibit agonist-independent (or basal or constitutive) TSHR signaling, could be used to inhibit TSH-independent signaling in patients with recurrent or metastatic thyroid cancer who are receiving thyroid hormone to suppress TSH. In collaboration between scientist from the NCGC and the NIDDK, a miniaturized HTRF high-throughput screen was developed. It's a cell based assay, where an anti cAMP antibody contains a fluorescent cryptate tag (excitation 337 nm; emission 620 nm) and the acceptor is cAMP-d2 (excitation 620 nm; emission 665 nm). When antibody and cAMP-d2 interact and are excited by a 337 nm light, a FRET occurs resulting in emission at 665 nm. The assay is competition between cAMP-d2 and cAMP (from the cell lysate). The homogeneous protocol allows for one step dispense after stimulation that is automation friendly. This is a hit validation assay in a counterscreen using FSHR, a closely related hormone receptor NIH Chemical Genomics Center [NCGC] NIH Molecular Libraries Probe Centers Network [MLPCN] Grant: MH090855 Assay Provider: Marvin Gershengorn, NIDDK
An anti cAMP antibody contains a fluorescent cryptate tag (excitation 337 nm; emission 620 nm) and the acceptor is cAMP-d2 (excitation 620 nm; emission 665 nm). When antibody and cAMP-d2 interact and are excited by a 337 nm light, a FRET occurs resulting in emission at 665 nm. The assay is competition between cAMP-d2 and cAMP (from the cell lysate). The homogeneous protocol allows for one step dispense after stimulation that is automation friendly.
For orientation: qHTS replaces the single test concentration by a dilution series.
Regarding `Cc1ccc(-n2[nH]c(C)c(/C=N/Nc3ccc([N+](=O)[O-])cc3[N+](=O)[O-])c2=O)cc1C`, the max inhibition was 81.1% (active).
For the compound `CC(=O)Oc1c(C)cc(Cl)cc1C(=O)Nc1ccc([N+](=O)[O-])cc1Cl`, the max inhibition was 63.6% (active).
The value for `COc1ccc(-c2csc(/C(C#N)=C\c3ccc(O)c([N+](=O)[O-])c3)n2)cc1OC` was 87.2% (active); that for `O=c1cc(C(F)(F)F)[nH]c2c(C(F)(F)F)cccc12` was 82.4% (active); that for `COc1ccc(OCC(=O)NC(=S)Nc2ccc(N3CCOCC3)c(Cl)c2)cc1` was 87.6% (active).
As to `O=C1/C(=C\c2cc([N+](=O)[O-])ccc2O)SC(=S)N1Cc1ccc(Cl)cc1`, the max inhibition is 94.2% (active).
As for `O=C(COc1cccc2ccccc12)Nc1ccc(Cl)cc1C(=O)O`, the max inhibition is 62.5% (active).
`CCC(=O)OCCNc1cc(Sc2nccn2C)c2nonc2c1[N+](=O)[O-]`: the max inhibition came out at 20%.
